Hits are enriched below; roughly 12% of the tested compounds scored in any of these assays.
JMJD2A Tudor inh – JMJD2A Tudor domain (human) inhibition; O75164; AlphaScreen JMJD2A-Tudor / H3K4me3 peptide binding; Potency, µM (highest dose often 114 µM), for inactives: at the highest dose activity change, negative = inhibition, hits mostly inhibitors; actives 4.4% (n = 390,000); AID 504339; further: on the % scale 0 is the no-effect control and ±100 the full control effect; nearly all actives have a fitted effect of over 50% in size
HP1b chromo inh – blocks HP1-beta chromodomain binding to methylated histone tails. Potency, µM (series often up to 114 µM), for the others: top-dose activity change, negative = inhibition, usual class: inhibitors. actives 0.56% (n = 390,000). AlphaScreen HP1-beta / biotin-H3K9me3 peptide binding. AID 540317. P83916; further: nearly all actives have a fitted effect of over 70% in size
Target sequence (P83916 whole entry, looked up): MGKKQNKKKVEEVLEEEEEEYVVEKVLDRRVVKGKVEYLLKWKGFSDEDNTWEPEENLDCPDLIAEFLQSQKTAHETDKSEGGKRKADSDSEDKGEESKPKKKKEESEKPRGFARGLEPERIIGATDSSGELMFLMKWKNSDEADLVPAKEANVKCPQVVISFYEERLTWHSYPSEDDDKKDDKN
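Compound inhibition of the preformed complex between 50 nM HP1-beta and 50 nM biotinylated H3K9me3 peptide was read by AlphaScreen. Buffer was PBS pH 7.4 with 0.01% Tween-20. Incubations ran 30 min at room temperature, with 10 ug/mL donor/acceptor beads.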
G9a block – inhibitors of human histone lysine methyltransferase G9a; Q96KQ7; G9a H3K9 monomethylation, AlphaScreen, 2 h; Potency, µM (titrated, usually from 102 µM), for the others: top-dose activity, negative = inhibition, most hits filed as inhibitors; actives 8.8% (n = 350,000); further: on the % scale 0 is the no-effect control and ±100 the full control effect; nearly all actives have a fitted effect of over 75% in size
Target sequence (Q96KQ7 913-1193 limits assumed): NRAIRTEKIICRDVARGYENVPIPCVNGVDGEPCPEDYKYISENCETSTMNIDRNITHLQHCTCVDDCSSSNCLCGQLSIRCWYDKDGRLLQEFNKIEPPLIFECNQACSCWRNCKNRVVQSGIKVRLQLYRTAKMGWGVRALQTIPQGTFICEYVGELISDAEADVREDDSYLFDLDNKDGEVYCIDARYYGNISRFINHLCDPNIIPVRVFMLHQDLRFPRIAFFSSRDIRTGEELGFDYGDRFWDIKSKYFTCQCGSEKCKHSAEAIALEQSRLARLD
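Using a bead-based AlphaScreen, monomethylated H3K9 product from 2 h room-temperature reactions (G9a 20 nM, peptide 500 nM, SAM 20 uM) was detected with 0.5 ug/mL rabbit anti-H3K9me1 antibody.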
BAZ2B inh – BAZ2B (human) inhibition; Q9UIF8; AlphaScreen BAZ2B-H3K14Ac peptide displacement; Potency, µM (doses to about 114 µM), without a hit: at the highest dose activity change, negative = inhibition, hits mostly inhibitors; actives 4.4% (n = 360,000); further: on the % scale 0 is the no-effect control and ±100 the full control effect; nearly all actives have a fitted effect of over 60% in size
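AlphaScreen displacement: compounds (up to 110uM) incubated 30 min at room temperature with a preformed 50 nM BAZ2B/50 nM biotinylated H3K14Ac peptide complex in PBS pH 7.4 with Tween-20. Donor and acceptor beads at 10 ug/mL final added, 20 min light-protected before reading.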
TDP1 block – blocks human tyrosyl-DNA phosphodiesterase 1 | actives 0.28% (n = 350,000) | recombinant TDP1, AlphaScreen DNA substrate cleavage | AID 485290 | Q9NUW8 | Potency, µM (top dose mostly 130 µM), for inactives: at the top dose activity change, negative = inhibition, usual class: inhibitors; further: on the % scale 0 is the no-effect control and ±100 the full control effect; nearly all actives have a fitted effect of over 40% in size
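Here, a 5' biotin and 3' phosphotyrosine-FITC DNA oligonucleotide reports Tdp1 activity: intact substrate bridges AlphaScreen beads, while cleavage leaves a 3' phosphate and drops signal. All incubations at room temperature.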
Sfp inh – inhibitors of Bacillus subtilis Sfp phosphopantetheinyl transferase | Q9F4F7 | Biochemical Sfp PPTase activity, qHTS | Potency, µM, for the others: largest response in the series, negative = inhibition, hits mostly inhibitors | actives 3.5% (n = 310,000) | AID 1490;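 further: the enzyme is Sfp with the accession as filed and its product quenches rhodamine fluorescence; 0% = enzyme reaction without inhibitor and -100% = no enzyme wells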
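Sfp 15 nM + cpd, 15 min RT; start w/ rhodamine-CoA 5 uM, BHQ-2-YbbR 12.5 uM (final); 50 mM Hepes pH 7.6, 10 mM MgCl2, 0.01% NP-40, 0.01% BSA; read 525/598 nm at 0 and 30 min.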
* marks the source's active call; other numbers are inactive results; ? = inconclusive; . = no result shown; [ ] = dose if it differs, or a comment. The call rests on the fitted dose curve; in most records, active means well fitted curve in the direction sought with a large enough effect; inconclusive means small, poorly fitted or top-dose-only effect, or another doubt; inactive means no such curve, though single readings can be large; an effect the other way counts as inactive or inconclusive. Potency means the concentration at half of the fitted maximal effect.

SMILES	JMJD2A Tudor inh	HP1b chromo inh	G9a block	BAZ2B inh	TDP1 block	Sfp inh
Cc1cc(C(=O)CSc2nnc(-c3ccc4c(c3)OCO4)o2)c(C)n1-c1ccc(F)cc1	-13.5%	26.1%	5.8%[59 µM]	-37.3%	2.6%	6.6%
Cc1ccccc1NC(=S)NCCSc1ccc(Cl)cc1	89.1µM*	7.3%	32.8%[59 µM]	?	0.0%	21.6%
O=C(CNC(=O)c1ccccc1Cl)OC(C(=O)Nc1cc(C(F)(F)F)ccc1Cl)c1ccccc1 (configuration not stated)	-21.2%	.	.	.	-3.2%	.
COc1ccc(NC(=O)c2sc3nc(N4CCCC4)c4c(c3c2N)CC(C)(C)OC4)c(OC)c1	-8.6%	39.4%	3.3%	-0.2%[57.1 µM]	4.5%	?
COCCCn1c(SCC(=O)Nc2oc(C)c3c(C)n[nH]c(=O)c23)nc2ccccc2c1=O	-4.1%	18.6%	50.1µM*	-1.1%	-6.6%	.
COc1cc(NS(=O)(=O)c2ccc3c(c2)CCN3S(C)(=O)=O)cc(OC)c1	-14.5%	27.3%[57 µM]	4.8%[59 µM]	1.0%	5.5%	.
CCSc1ccccc1C(=O)N1CCN(Cc2ccc3c(c2)OCO3)CC1	-28.5%	5.1%	7.94µM*	4.6%	5.6%	?
O=C(CSc1nnc(-c2ccncc2)n1-c1ccccc1)N1CCN(c2ccc(Cl)cc2)CC1	-7.6%	-2.9%	28.2µM*	3.3%	3.0%	17.5%
Cn1nc(C(=O)Nc2ccccc2)c2c1-c1ccccc1S(=O)(=O)C2	3.8%	33.6%	40.4%	-11.6%	3.0%	32.3%
O=C(CSC(=S)N1CCCC1)N1CCN(S(=O)(=O)c2cccc([N+](=O)[O-])c2)CC1	-19.3%	1.2%	39.8µM*	-14.1%	3.2%	50.1µM*
CC1C(=O)C(C)(C)C(=O)OC1c1ccccc1 (configuration not stated)	-10.7%	37.8%	8.3%[59 µM]	-13.8%	1.2%	7.2%
COC(=O)C[C@H](NC(=O)[C@H](C)NC(=O)[C@@H](NC(=O)OCc1ccccc1)C(C)C)C(=O)CF	.	.	37.1%[59 µM]	.	8.5%	28.7%
Cc1cccc(N2CCN(C3(c4ccccc4)C(=O)c4ccccc4C3=O)CC2)c1C	?	-15.8%	?	-17.1%[57.1 µM]	5.3%	.
CC1CCN(CCCNC(=O)c2ccc(N3CCCC3=O)cc2)CC1	-8.8%	68.2%	7.9%	-4.6%	1.9%	13.5%
O=C1NC(=O)C(=Cc2ccco2)S1	-12.4%	19.0%	.	.	.	.
Cc1nonc1-c1ccc2c(c1)OCO2	-1.4%	42.9%	54.2%	0.6%	0.0%	9.6%
Cc1cc(C(=O)Nc2ccc3c(c2)CCC3)ccc1[N+](=O)[O-]	-3.5%	26.4%	.	.	.	.
O=C(CN(C1CCCCC1)S(=O)(=O)c1ccc(F)cc1)NCC1CCCO1 (configuration not stated)	25.1µM*	?	.	.	.	.
CC1COCC(C)N1C1=C(Cl)C(=O)c2ccccc2C1=O (configuration not stated)	3.16µM*	12.6µM*	.	.	.	.
C/C=C/C=C/C(=O)N1CC2(CC(c3cccc(NC(=O)CCCCC)c3)=NO2)C[C@H]1C(N)=O (some centres not stated)	-28.5%	-4.0%	?	-5.7%	1.2%	22.4µM*
Cn1c(C(=O)Nc2ccc3c(c2)OCCO3)cc2sccc21	?	-18.5%	50.1µM*	?	3.1%	-20.2%
C#CCOCCOCCOCCNc1nc(N2CCN(C(=O)[C@H](C(C)C)n3cc(CCO)nn3)CC2)nc(N2CCN(C(=O)[C@H](Cc3ccc(O)cc3)n3cc(CCO)nn3)CC2)n1	-17.6%	35.0%	.	.	.	.
C=CCN1C(=O)/C(=C/c2ccc(-c3ccc(F)cc3)o2)SC1=S	?	-20.4%	?	?	.	56.2µM*
CCOc1ccc(C2=Nn3c(nnc3-c3ccccn3)SC2)cc1	35.5µM*	46.1%	?	20µM*	6.1%	?
CCCC1(CCC)NC(=O)N(CC(=O)Nc2ccc(Cl)c(S(=O)(=O)N3CCOCC3)c2)C1=O	-21.2%	1.8%	.	.	-0.1%	.
SMILES	JMJD2A Tudor inh	HP1b chromo inh	G9a block	BAZ2B inh	TDP1 block	Sfp inh
CCCCn1c(=O)c2oc3ccccc3c2n(Cc2ccccc2C)c1=O	0.0%	13.5%	9.0%[59 µM]	9.2%	5.1%	.
COc1ccc(CCN(C)CCc2ccc(OC)c(OC)c2)cc1OC	-13.7%	28.4%	15.8µM*	.	5.2%[56.1 µM]	15.9%
CNC(=O)NC(=O)C(C)OC(=O)c1c2c(nc3ccccc13)/C(=C/c1cccs1)CC2 (configuration not stated)	6.7%	39.8%	-7.5%[59 µM]	1.3%	0.0%	31.6µM*
O=C1CC(=O)N(Cc2ccco2)C(=S)N1	56.2µM*	-11.8%	8.91µM*	20µM*	2.51µM*	22.4µM*
CCC(CC)NCc1ccc2c(c1)c1ccccc1n2CC	20µM*	?	-119.0%[12.7 µM]	44.7µM*	6.0%	50.1µM*
CC1CCN(C(=S)c2cn(Cc3ccccc3F)c3ccccc23)CC1	?	?	-7.7%[59 µM]	?	7.8%	-4.9%
N#Cc1c(C(F)(F)F)cc(-c2cccs2)nc1SCc1ccc(Cl)nc1	4.5%	34.0%	9.4%[0.0925 µM]	2.5%	3.9%	22.4µM*
COc1ccc(N2CC(C(=O)N[C@@H](C)C(=O)N[C@H](CO)c3ccccc3)CC2=O)cc1 (some centres not stated)	-5.4%	32.3%	5.62µM*	-24.7%	.	6.0%
CC1C(=O)C(C)(C)C(=O)OC1c1ccc([N+](=O)[O-])cc1 (configuration not stated)	1.7%	48.5%	50.1µM*	-13.5%	.	1.5%
OCC1(Cc2ccccc2C(F)(F)F)CCN(Cc2ccccc2)CC1	-12.8%	27.0%	-6.2%	-16.2%	5.1%	4.7%
CSc1ccc(C2c3[nH]c4ccccc4c3CCN2C(=O)c2ccnn2C)cc1 (configuration not stated)	?	-4.7%	39.8µM*	?	4.9%	-8.2%
COC(=O)C1=NOC2(C=C(Br)C(OC)=C(Br)C2=O)C1 (configuration not stated)	.	.	.	.	-4.8%[21 µM]	0.794µM*
CC(C)Sc1nc(N)c2c3c(sc2n1)CN(C)CC3	-16.8%	31.6%	3.16µM*	5.8%	4.4%	4.5%
Nn1c(SCc2c(F)cccc2F)nnc1-c1ccccn1	8.91µM*	-5.0%	-35.9%	12.6µM*	3.6%	15.6%
